In PubChem BioAssay (EPA / NIEHS):
Records with an inconclusive call do not appear. Active and inactive are the calls of the source. The calls were made as follows, unless noted: active = hit-call score of the fitted dose curve at least 0.9, where 1 is the maximum; inactive = score below 0.9.

Key:
[1] = ATG_PBREM_CIS: Attagene CIS-FACTORIAL HepG2 Assay for human Phenobarbital-responsive Enhancer Module (PBREM) (AID 2282955); settings: HepG2 PBREM cis-reporter, Attagene multiplexed transcription; actives raise or lower the signal
Outline: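 Reporter mRNA read by RT-PCR, 6-FAM primer extension, HpaI digestion and capillary electrophoresis. Transfected HepG2 cells, 24 h compound exposure. Gain or loss of signal fitted bidirectionally relative to DMSO baseline.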

[2] = molecular target: Paired box protein Pax-6 (Homo sapiens) (UniProt P26367); test: ATG_Pax6_CIS: Attagene CIS-FACTORIAL HepG2 Assay for human Paired Box 6 (PAX6) (AID 2282956); settings: HepG2 CIS-FACTORIAL PAX6 reporter transcription, RNA readout; actives raise or lower the signal
Outline: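 DMSO-referenced bidirectional fits of reporter mRNA fluorescence; HepG2 with transient cis-promoter MRTUs, 24 h post-dose, RT-PCR plus capillary electrophoresis detection.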

[3] = ATG_PXRE_CIS: Attagene CIS-FACTORIAL HepG2 Assay for human Pregnane X Receptor Element (PXRE) (AID 2282957); settings: HepG2 Attagene CIS-FACTORIAL PXRE reporter, mRNA; actives raise or lower the signal
Outline: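 Fluorescent capillary electrophoresis of amplified reporter cDNA gave the signal, collected 24 h after dosing HepG2 cells that held transfected cis-element reporter constructs.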

[4] = ATG_PPRE_CIS: Attagene CIS-FACTORIAL HepG2 Assay for human Peroxisome Proliferator-activated Response Element (PPRE) (AID 2282958); settings: HepG2 PPRE cis-element reporter, Attagene transcription factor profiling; actives raise or lower the signal
Outline: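 Read-out: fluorescent reporter mRNA fragments resolved by capillary electrophoresis after RT-PCR. HepG2 cells carried transiently transfected PPRE-driven cis reporter constructs and were dosed for 24 h; gain or loss of signal fitted relative to DMSO.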

[5] = ATG_RORE_CIS: Attagene CIS-FACTORIAL HepG2 Assay for human RAR-related Orphan Receptor Element (RORE) (AID 2282959); settings: HepG2 Attagene cis-factorial RORE reporter, mRNA; actives raise or lower the signal
Outline: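 Readout: fluorescent reporter mRNA by RT-PCR plus capillary electrophoresis, 24 h after dosing transfected HepG2 cells. Endogenous transcription factor activity on a cis promoter element is measured. Gain or loss of signal fitted against DMSO.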

[6] = ATG_Sox_CIS: Attagene CIS-FACTORIAL HepG2 Assay for human SRY-box transcription factor (SOX) (AID 2282960); settings: HepG2 Attagene cis-factorial SOX reporter, mRNA; actives raise or lower the signal
Outline: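 Read-out: fluorescent RT-PCR products of SOX1-linked reporter transcripts resolved by capillary electrophoresis, fitted bidirectionally against DMSO. Transiently transfected HepG2 cells, 24 h after chemical exposure, endogenous transcription factor activity.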

[7] = molecular target: Transcription factor Sp1 (Homo sapiens) (UniProt P08047); test: ATG_Sp1_CIS: Attagene CIS-FACTORIAL HepG2 Assay for human Specificity Protein 1 (Sp1) (AID 2282961); settings: HepG2 Sp1 cis-reporter transcription, actives raise or lower the signal
Outline: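 Read-out: fluorescence of 6-FAM-labeled, HpaI-digested RT-PCR products separated by capillary electrophoresis. HepG2 cells carried transfected cis-element reporter units and were exposed to chemicals for 24 h; gain or loss of signal fitted relative to DMSO.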

[8] = ATG_SREBP_CIS: Attagene CIS-FACTORIAL HepG2 Assay for human Sterol Regulatory Element Binding (SREBP) (AID 2282962); settings: HepG2 Attagene cis-factorial SREBP reporter, mRNA; actives raise or lower the signal
Outline: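 In this cis-format assay, HepG2 liver cells express reporters controlled by promoter elements responsive to native transcription factors. Exposure lasts 24 h; reporter mRNA fluorescence from capillary electrophoresis gives the signal, fitted bidirectionally against DMSO.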

[9] = molecular target: Signal transducer and activator of transcription 3 (Homo sapiens) (UniProt P40763); test: ATG_STAT3_CIS: Attagene CIS-FACTORIAL HepG2 Assay for human Signal Transducer and Activator of Transcription 3 (STAT3) (AID 2282963); settings: HepG2, Attagene cis-factorial STAT3 reporter transcription; actives raise or lower the signal
Outline: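 Cis-factorial format: endogenous transcription factors in HepG2 drive transfected reporter units. After 24 h treatment, reporter RNA was reverse-transcribed, amplified, FAM-labelled and HpaI-digested before CE analysis; activity scored in both directions against DMSO.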

[10] = ATG_TA_CIS: Attagene CIS-FACTORIAL HepG2 Assay for human TA Basal Promoter (AID 2282964); settings: HepG2 Attagene CIS-factorial TA basal promoter reporter; actives raise or lower the signal
Outline: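 Background-control readout: TA basal promoter reporter mRNA, fitted in both directions relative to DMSO. Measured by RT-PCR and capillary electrophoresis 24 hours after treating HepG2 human liver cells transiently carrying multiplexed cis-regulated reporter constructs.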

[11] = ATG_TCF_b_cat_CIS: Attagene CIS-FACTORIAL HepG2 Assay for human T-Cell-Factor with beta-catenin (TCF/b-cat) (AID 2282965); settings: HepG2 TCF/beta-catenin cis-reporter transcription, actives raise or lower the signal
Outline: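 Measured: reporter mRNA in HepG2 transiently transfected with cis-promoter reporter units, 24 h after chemical addition. Fitting was bidirectional, DMSO as negative control.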

[12] = ATG_TAL_CIS: Attagene CIS-FACTORIAL HepG2 Assay for human TAL Basal Promoter (AID 2282966); settings: HepG2 Attagene cis-factorial TAL promoter reporter; actives raise or lower the signal;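 also: background control endpoint measuring basal TAL promoter reporter mRNA not a specific factor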
Outline: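 Transiently transfected HepG2 (cis-regulated reporter units), 24 h treatment, mRNA read by fluorescent CE after RT-PCR; bidirectional fit, DMSO baseline.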

[13] = ATG_TGFb_CIS: Attagene CIS-FACTORIAL HepG2 Assay for human Transforming Growth Factor (TGF) (AID 2282967); settings: HepG2 Attagene CIS TGFb reporter, mRNA transcription; actives raise or lower the signal
Outline: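 Endogenous TGFB1-linked transcription factor activity read as reporter mRNA via RT-PCR and capillary electrophoresis, 24 h after dosing transiently transfected HepG2 cells. Gain or loss of signal fitted relative to DMSO.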

[14] = ATG_VDRE_CIS: Attagene CIS-FACTORIAL HepG2 Assay for human Vitamin D Receptor Element (VDRE) (AID 2282968); settings: HepG2 VDRE cis-reporter transcription, actives raise or lower the signal
Outline: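 Measures endogenous factor activity through cis-element-driven reporter transcripts in transiently transfected HepG2. Cells are treated 24 h; reporter mRNA is quantified by RT-PCR and capillary electrophoresis; fitting is bidirectional.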

[15] = molecular target: Steroid hormone receptor ERR1 (Homo sapiens) (UniProt P11474); test: ATG_ERRa_TRANS: Attagene TRANS-FACTORIAL HepG2 Assay for human Estrogen-Related Receptor alpha (ERRa) (AID 2282971; active = hit-call score of the fitted dose curve at least 0.9, where 1 is the maximum); settings: HepG2 Attagene TRANS reporter, ERRa transactivation
Outline: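 HepG2 cells transiently transfected with multiplexed GAL4-UAS reporter units reading chimeric ERRa-Gal4 activity; 24 h compound exposure. Reporter mRNA measured by RT-PCR, 6-FAM labelling, HpaI digest and capillary electrophoresis; gain of signal fitted versus DMSO baseline.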

[16] = molecular target: X-box-binding protein 1 (Homo sapiens) (UniProt P17861); test: ATG_Xbp1_CIS: Attagene CIS-FACTORIAL HepG2 Assay for human X-box Binding Protein 1 (XBP1) (AID 2282972); settings: HepG2 XBP1 cis-element reporter, Attagene multiplex; actives raise or lower the signal
Outline: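 Changes in reporter transcript abundance, read by RT-PCR and capillary electrophoresis, reflect endogenous transcription factor activity. Transfected HepG2 cells received compound for 24 hours; DMSO defined baseline for bidirectional analysis.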

[17] = ATG_M_19_TRANS: Attagene TRANS-FACTORIAL HepG2 Assay for M19 Transcription Factor (Internal Marker) (AID 2282974; active = hit-call score of the fitted dose curve at least 0.9, where 1 is the maximum); settings: HepG2 Attagene TRANS-FACTORIAL M19 internal marker reporter
Outline: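 24 h chemical exposure of transiently transfected HepG2 (MRTU library). RNA → oligo(dT) RT → PCR → 6-FAM labelling → HpaI cut → CE fluorescence. Positive-direction fit vs DMSO baseline; background internal-marker readout.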

[18] = molecular target: Nuclear receptor subfamily 1 group I member 3 (Homo sapiens) (UniProt Q14994); test: ATG_CAR_TRANS: Attagene TRANS-FACTORIAL HepG2 Assay for human Constitutive Androstane Receptor (CAR) (AID 2282969; active = hit-call score of the fitted dose curve at least 0.9, where 1 is the maximum;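 also: activators raise reporter mRNA above DMSO so AC50 marks induction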); settings: HepG2 Attagene TRANS-FACTORIAL CAR reporter
Outline: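 Signal is reporter mRNA induction relative to DMSO, measured 24 h after dosing by RT-PCR with fluorescent primer extension and capillary electrophoresis. Human HepG2 liver cells carried transiently transfected chimeric NR-Gal4/GAL4-UAS reporter constructs.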

[19] = molecular target: Estrogen receptor (Homo sapiens) (UniProt P03372); test: ATG_ERa_TRANS: Attagene TRANS-FACTORIAL HepG2 Assay for human Estrogen Receptor alpha (ERa) (AID 2282970; active = hit-call score of the fitted dose curve at least 0.9, where 1 is the maximum); settings: HepG2 Attagene TRANS ERa GAL4 reporter, mRNA
Outline: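 One of 30 multiplexed endpoints from a HepG2 TRANS system, this one reports ERa-Gal4-driven reporter mRNA. Transcripts were quantified 24 hours post-dosing by fluorescent RT-PCR and capillary electrophoresis, with activity scored as induction over DMSO.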

[20] = molecular target: Androgen receptor (Homo sapiens) (UniProt P10275); test: ATG_AR_TRANS: Attagene TRANS-FACTORIAL HepG2 Assay for human Androgen Receptor (AR) (AID 2282973; active = hit-call score of the fitted dose curve at least 0.9, where 1 is the maximum); settings: HepG2 Attagene TRANS-FACTORIAL AR reporter transcription
Outline: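 HepG2 cells transiently transfected with multiplexed GAL4-UAS reporter units and chimeric NR-Gal4 fusion; 24 h compound exposure. Reporter mRNA measured by RT-PCR, 6-FAM labelling, HpaI digestion and capillary electrophoresis; gain-of-signal fitted relative to DMSO baseline.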

Measured: AC50

Signal transducer and activator of transcription 3 (Homo sapiens), sequence (P40763 whole entry, looked up): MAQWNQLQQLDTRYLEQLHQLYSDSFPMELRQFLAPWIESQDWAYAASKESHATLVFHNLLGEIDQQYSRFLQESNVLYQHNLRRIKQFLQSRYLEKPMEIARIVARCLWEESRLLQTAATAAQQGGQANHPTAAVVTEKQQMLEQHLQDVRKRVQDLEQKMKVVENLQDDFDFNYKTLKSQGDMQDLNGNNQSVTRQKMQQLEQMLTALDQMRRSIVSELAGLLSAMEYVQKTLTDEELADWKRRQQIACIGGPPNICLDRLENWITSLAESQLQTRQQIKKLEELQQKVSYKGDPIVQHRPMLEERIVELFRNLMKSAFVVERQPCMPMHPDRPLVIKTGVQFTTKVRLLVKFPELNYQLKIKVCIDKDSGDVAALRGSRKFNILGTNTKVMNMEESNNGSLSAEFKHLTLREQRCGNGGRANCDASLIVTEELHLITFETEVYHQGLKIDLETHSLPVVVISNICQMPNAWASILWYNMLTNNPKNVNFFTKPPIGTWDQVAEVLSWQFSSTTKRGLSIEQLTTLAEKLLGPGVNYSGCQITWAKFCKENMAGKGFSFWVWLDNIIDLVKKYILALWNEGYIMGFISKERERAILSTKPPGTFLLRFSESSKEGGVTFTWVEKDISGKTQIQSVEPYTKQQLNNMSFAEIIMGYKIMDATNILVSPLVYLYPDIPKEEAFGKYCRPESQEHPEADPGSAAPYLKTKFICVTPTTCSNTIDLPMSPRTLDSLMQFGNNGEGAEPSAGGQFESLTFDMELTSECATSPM
X-box-binding protein 1 (Homo sapiens), sequence (P17861 whole entry, looked up): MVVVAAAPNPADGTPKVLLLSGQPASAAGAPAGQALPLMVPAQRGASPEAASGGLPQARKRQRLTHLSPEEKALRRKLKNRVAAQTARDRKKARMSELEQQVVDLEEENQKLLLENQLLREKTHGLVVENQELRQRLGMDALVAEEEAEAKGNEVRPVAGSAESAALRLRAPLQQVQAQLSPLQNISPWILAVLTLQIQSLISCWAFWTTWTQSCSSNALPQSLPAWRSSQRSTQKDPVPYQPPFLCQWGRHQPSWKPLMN
Transcription factor Sp1 (Homo sapiens), sequence (P08047 whole entry, looked up): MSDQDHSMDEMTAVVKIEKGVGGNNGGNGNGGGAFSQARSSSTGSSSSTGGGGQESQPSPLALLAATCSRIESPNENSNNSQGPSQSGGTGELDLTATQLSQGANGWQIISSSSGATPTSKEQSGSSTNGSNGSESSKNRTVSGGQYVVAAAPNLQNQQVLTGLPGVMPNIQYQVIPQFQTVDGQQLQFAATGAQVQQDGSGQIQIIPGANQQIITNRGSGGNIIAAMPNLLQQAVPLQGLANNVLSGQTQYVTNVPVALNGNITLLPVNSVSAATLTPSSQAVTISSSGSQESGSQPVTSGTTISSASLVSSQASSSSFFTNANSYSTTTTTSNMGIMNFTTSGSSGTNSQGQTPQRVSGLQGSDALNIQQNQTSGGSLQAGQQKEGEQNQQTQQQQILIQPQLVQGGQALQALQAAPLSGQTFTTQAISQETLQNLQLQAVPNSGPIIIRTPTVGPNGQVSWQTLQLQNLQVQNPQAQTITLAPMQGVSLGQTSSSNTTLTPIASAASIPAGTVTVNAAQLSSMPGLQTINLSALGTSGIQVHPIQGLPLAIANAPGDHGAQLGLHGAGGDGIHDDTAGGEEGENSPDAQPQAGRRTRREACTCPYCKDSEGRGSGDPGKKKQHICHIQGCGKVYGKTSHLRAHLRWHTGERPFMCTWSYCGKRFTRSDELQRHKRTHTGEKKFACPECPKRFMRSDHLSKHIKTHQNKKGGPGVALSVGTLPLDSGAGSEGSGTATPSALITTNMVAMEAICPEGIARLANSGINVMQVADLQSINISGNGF
Steroid hormone receptor ERR1 (Homo sapiens), sequence (P11474 whole entry, looked up, the tested form may be a part): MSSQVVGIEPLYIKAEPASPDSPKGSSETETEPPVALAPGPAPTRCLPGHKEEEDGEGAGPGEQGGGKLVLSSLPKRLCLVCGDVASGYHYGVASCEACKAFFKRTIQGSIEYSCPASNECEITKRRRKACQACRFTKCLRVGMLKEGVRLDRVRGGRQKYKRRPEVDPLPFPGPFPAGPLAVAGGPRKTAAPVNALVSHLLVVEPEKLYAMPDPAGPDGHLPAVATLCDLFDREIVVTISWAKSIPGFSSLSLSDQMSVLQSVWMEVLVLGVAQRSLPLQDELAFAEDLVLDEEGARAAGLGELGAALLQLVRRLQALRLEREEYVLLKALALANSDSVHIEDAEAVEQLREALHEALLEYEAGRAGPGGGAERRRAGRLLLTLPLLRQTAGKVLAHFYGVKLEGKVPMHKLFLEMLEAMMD
Estrogen receptor (Homo sapiens), sequence (P03372 whole entry, looked up, the tested form may be a part): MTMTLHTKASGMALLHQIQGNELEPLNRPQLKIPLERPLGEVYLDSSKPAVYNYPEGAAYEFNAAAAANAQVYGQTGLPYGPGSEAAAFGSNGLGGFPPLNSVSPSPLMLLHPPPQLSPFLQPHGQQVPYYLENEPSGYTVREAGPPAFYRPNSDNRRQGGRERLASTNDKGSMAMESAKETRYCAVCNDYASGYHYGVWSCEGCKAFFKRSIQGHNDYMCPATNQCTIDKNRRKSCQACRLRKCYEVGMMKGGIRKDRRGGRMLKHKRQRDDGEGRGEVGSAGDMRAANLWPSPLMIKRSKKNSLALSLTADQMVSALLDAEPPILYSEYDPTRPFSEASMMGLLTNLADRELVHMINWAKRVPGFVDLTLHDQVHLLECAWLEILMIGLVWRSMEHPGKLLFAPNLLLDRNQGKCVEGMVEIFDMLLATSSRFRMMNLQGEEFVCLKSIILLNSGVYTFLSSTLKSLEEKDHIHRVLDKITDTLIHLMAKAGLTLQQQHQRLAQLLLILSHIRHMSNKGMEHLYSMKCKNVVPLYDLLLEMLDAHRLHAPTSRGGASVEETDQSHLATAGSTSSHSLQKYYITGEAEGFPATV
Paired box protein Pax-6 (Homo sapiens), sequence (P26367 whole entry, looked up): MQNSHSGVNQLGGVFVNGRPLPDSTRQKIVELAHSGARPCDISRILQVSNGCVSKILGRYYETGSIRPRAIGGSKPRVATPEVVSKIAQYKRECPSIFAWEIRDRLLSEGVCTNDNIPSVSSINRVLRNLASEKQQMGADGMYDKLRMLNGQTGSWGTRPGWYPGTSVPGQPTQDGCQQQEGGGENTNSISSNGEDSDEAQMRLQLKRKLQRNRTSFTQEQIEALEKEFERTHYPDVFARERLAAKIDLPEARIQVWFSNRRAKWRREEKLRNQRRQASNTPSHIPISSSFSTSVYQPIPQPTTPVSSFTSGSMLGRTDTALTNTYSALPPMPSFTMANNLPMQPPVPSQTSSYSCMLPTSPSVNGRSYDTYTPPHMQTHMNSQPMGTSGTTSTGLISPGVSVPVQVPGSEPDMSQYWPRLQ
Nuclear receptor subfamily 1 group I member 3 (Homo sapiens), sequence (Q14994 whole entry, looked up, the tested form may be a part): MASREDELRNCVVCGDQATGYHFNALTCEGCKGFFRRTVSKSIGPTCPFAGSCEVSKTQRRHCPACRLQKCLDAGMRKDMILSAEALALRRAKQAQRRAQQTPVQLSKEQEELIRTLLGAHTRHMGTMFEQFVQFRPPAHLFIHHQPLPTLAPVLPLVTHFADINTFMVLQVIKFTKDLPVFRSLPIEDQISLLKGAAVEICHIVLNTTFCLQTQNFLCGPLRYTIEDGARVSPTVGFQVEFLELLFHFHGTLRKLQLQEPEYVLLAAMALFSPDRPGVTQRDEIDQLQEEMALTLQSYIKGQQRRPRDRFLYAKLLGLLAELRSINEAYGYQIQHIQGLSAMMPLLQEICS
Androgen receptor (Homo sapiens), sequence (P10275 whole entry, looked up, the tested form may be a part): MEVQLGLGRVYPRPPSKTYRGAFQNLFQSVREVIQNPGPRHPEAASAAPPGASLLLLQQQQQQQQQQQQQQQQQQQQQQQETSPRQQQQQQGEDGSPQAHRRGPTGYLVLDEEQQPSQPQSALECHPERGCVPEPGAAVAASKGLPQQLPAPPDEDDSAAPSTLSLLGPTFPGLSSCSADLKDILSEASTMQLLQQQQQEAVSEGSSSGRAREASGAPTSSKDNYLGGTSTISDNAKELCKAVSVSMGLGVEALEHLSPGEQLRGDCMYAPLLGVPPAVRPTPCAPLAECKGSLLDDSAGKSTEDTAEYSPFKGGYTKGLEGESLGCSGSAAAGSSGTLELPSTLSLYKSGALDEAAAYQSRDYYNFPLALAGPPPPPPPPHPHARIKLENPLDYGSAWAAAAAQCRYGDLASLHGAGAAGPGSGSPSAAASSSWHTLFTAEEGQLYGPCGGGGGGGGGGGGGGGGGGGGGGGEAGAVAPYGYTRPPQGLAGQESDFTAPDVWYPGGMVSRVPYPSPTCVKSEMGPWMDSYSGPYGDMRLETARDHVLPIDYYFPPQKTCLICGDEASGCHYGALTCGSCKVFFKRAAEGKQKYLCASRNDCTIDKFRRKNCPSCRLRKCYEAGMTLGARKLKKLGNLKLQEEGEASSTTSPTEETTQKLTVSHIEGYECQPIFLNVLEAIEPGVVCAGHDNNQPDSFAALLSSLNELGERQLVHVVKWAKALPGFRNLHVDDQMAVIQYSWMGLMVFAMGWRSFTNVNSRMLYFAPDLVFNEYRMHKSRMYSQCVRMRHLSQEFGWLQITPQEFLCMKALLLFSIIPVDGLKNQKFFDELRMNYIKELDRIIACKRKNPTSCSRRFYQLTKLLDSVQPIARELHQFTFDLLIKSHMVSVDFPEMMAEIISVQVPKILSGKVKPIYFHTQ

CCC(C)(C)C(=O)OC1=C(c2ccc(Cl)cc2Cl)C(=O)OC12CCCCC2
not listed: [18] | [19] | [20]
inactive: all other assays above

COC(=O)c1ccccc1S(=O)(=O)NC(=O)Nc1nc(C)nc(OC)n1
not listed: [1] | [4] | [5] | [15] | [18] | [19] | [20]
inactive: all other assays above

[2H]C1([2H])[n+]2ccccc2-c2cccc[n+]2C1([2H])[2H]
active: [3] 18.6 µM | [8] 13.3 µM
not listed: [15] | [18] | [19] | [20]
inactive: all other assays above

CN1CSC(=S)N(C)C1
active: [4] 10.3 µM | [7] 50 µM | [14] 78.3 µM | [16] 50 µM
not listed: [17] | [19] | [20]
inactive: all other assays above

O=S1OCC2C(CO1)C1(Cl)C(Cl)=C(Cl)C2(Cl)C1(Cl)Cl (configuration not stated)
active: [3] 1.47 µM | [19] 2.04 µM
not listed: [4] | [15] | [20]
inactive: all other assays above

O=[N+]([O-])/N=C1\NCCN1Cc1ccc(Cl)nc1
active: [3] 30.6 µM
not listed: [4] | [17]
inactive: all other assays above

COP(=O)(OC)OC=C(Cl)Cl
active: [3] 21.8 µM | [4] 22.9 µM | [16] 25.1 µM
not listed: [1] | [14] | [15] | [17] | [18] | [20]
inactive: all other assays above
